High-throughput results as filed in PubChem BioAssay.
This is a sample that favours compounds with a hit; in the whole collection about 2.9% have one here.
HSF1 activator = increases HSF-1 driven luciferase reporter signal; NIH3T3-HGL HSF-1 luciferase reporter, MG132, 8 h; 100% = twice DMSO control signal; activation, % at 9 µM; 300,000 compounds, 1.7% hits; AID 504408;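 active = mean replicate activation of at least 50% with a set share of replicates each reaching 50%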;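 also: 0% = median of the neutral control wells and 100% = twice that signal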
HSF1 inh = HSF1 inhibition | 300,000 compounds, 0.77% hits | AID 2098 | NIH3T3-HGL HSE-luciferase, MG132-induced, luminescence 8 h; stronger effect = lower value | activity change, negative = inhibition, % at 7.5 µM (by protocol);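 active = more than half of replicate wells show activity change below -50%, luminescence cut by over half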;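 also: luciferase reports HSF-1 transcriptional activity via heat shock element; 0% = median of DMSO wells and -100% = zero luminescence signal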
S1P3 antagonist = antagonists of human S1P3 receptor. inhibition, % at 4.98 µM. AID 485. 170,000 compounds, 0.27% hits. CHO S1P3 NFAT-BLA reporter, FRET fluorescence, antagonist mode;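 active = inhibition above the plate cutoff, the mean inhibition of test wells on that plate plus 3 SD, cut at about 28% in these data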;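 also: cells challenged with S1P at its EC80 of 0.8 µM; blue over green emission ratio from cleaved BLA substrate after 4 h stimulation; 0% = S1P-stimulated wells and 100% = unstimulated DMSO-only wells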
Target sequence (Q99500 whole entry, looked up): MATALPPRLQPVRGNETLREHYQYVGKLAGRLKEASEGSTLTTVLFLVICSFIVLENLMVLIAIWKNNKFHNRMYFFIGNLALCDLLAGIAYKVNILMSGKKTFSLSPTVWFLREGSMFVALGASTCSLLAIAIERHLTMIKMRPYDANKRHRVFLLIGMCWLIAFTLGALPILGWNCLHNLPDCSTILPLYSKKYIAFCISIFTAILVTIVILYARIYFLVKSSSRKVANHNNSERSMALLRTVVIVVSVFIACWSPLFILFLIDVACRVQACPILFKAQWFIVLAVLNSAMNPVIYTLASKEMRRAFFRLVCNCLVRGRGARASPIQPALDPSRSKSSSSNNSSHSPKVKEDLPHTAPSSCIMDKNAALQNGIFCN
Hsp70 act = transcriptional activators of Hsp70; 200,000 compounds, 0.04% hits; activation, % at 10 µM; HeLa Hsp70 promoter luciferase reporter, luminescence; scaled: vehicle 0, proteasome-inhibitor control 100%;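 active = activation above the mean across all tested compounds plus 3 SD, cutoff set per campaign, cut at about 5.5% in these data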;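 also: 100% = MG132 at 30 µM as the positive control and 0% = DMSO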
S1P4 antagonist = human S1P4 receptor antagonism; S1P4-expressing cells, antagonist mode, reporter read-out; O95977; 220,000 compounds, 0.26% hits; AID 1510; inhibition, % at 4.98 µM; in the data active = inhibition above about 29%;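 also: 0% = wells stimulated with agonist and 100% = vehicle wells without agonist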
S1P4 ag = agonists of human S1P4 receptor | O95977 | S1P4-expressing cell line, agonist reporter assay | activation, % at 4.98 µM | 220,000 compounds, 0.35% hits | AID 1509; in the data active = activation above about 11%;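 also: 0% = DMSO vehicle and 100% = reference agonist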
* marks the source's active call; other numbers are inactive results; . = no result given.

SMILES | HSF1 activator | HSF1 inh | S1P3 antagonist | Hsp70 act | S1P4 antagonist | S1P4 ag
Cn1c(=O)c2c(nc(Cl)n2CC(=O)NC2(C#N)CCCCC2)n(C)c1=O | -7 | 4 | . | . | . | .
Oc1ccccc1C1NN=C(c2ccccc2)S1 (stereo not given) | 81* | 71 | . | . | . | .
COc1ccc(NC(=O)CSc2ccccc2)c([N+](=O)[O-])c1 | 22 | 17 | -3 | 0 | 4 | -1
O=C1C(Nc2ccccc2)=C(NS(=O)(=O)c2ccccc2)C(=O)c2ccccc21 | 60* | 33 | 11 | 0 | -20 | 2
CCOC(=O)C1=C(C)Nc2nc3ccccc3n2C1c1ccncc1 (stereo not given) | 80* | 41 | -25 | 0 | 10 | -2
O=C(NCc1ccc2c(c1)OCO2)c1nc(S(=O)(=O)Cc2ccccc2F)ncc1Cl | 84* | 107 | . | . | . | .
Cc1ccc2[nH]c3c(N4CCc5ccccc5C4)ncnc3c2c1 | 92* | 52 | . | 0 | -4 | 2
O=C(CSc1ncnc2c1nnn2Cc1ccc(F)cc1)NCC1CCCO1 (stereo not given) | 63* | 44 | . | . | . | .
COc1ccc(/C=C/C(=O)NC(=S)Nc2ccccn2)cc1 | 35 | 23 | . | . | . | .
CCCc1nc(S(=O)(=O)Cc2ccc(Cl)cc2Cl)n[nH]1 | -2 | -7 | -5 | 0 | -28 | 1
C=CCNC(=O)c1ccc2c(c1)S(=O)(=O)c1ccccc1C2=O | -12 | -8 | . | . | . | .
COc1ccc(CNC(=O)Cn2nnc3ccccc3c2=O)cc1 | 12 | 3 | -6 | . | -14 | 0
CCOC(=O)c1c(-c2ccccc2)csc1NC(=O)c1cccc(N2C(=O)CCC2=O)c1 | 85* | 28 | . | 0 | -8 | 0
CSCC[C@H](NC(=O)[C@@H]1CSC2c3ccccc3C(=O)N21)C(=O)NCc1ccco1 (stereo not given in full) | -16 | -10 | . | . | . | .
CCOc1ccc(N(C)S(=O)(=O)c2cc(-c3cc(C)no3)ccc2CC)cc1 | 18 | -1 | . | . | . | .
Cc1ccc(OCC(=O)N2CCc3ccccc32)cc1 | 67* | 37 | -2 | 2 | -8 | -1
N/C(=N\OC(=O)COc1ccc(Cl)cc1Cl)c1cccnc1 | 93* | 49 | 16 | 0 | -16 | -1
Cc1cc(-c2ccc(C(C)C)c(S(=O)(=O)N3CCN(c4ccccn4)CC3)c2)on1 | 18 | 3 | . | . | . | .
Cc1ccccc1N/N=C/c1sc(=O)n(Cc2cccc(C(=O)O)c2)c1Cl | 8 | 12 | -8 | . | 7 | -1
O=C(Nc1ccccc1)c1sc(Cl)nc1-c1ccccc1 | 13 | 10 | 4 | 0 | -20 | 3
COc1cccc(CNc2ccc(F)c(Cl)c2)c1 | . | . | . | 0 | 1 | -3
O=C(CO/N=C/c1ccc(OC(F)F)cc1)NC1CCCC1 | 5 | -4 | 10 | 0 | -14 | 2
Cn1c(CCCOc2ccc(Cl)cc2Cl)nnc1SCC(=O)Nc1cccc(F)c1 | 54* | 37 | -1 | 0 | -7 | -1
COc1cc(C(=O)Nc2cccc(S(=O)(=O)N3CCCC3)c2)cc(OC)c1C | 13 | -3 | 7 | . | -3 | 1
O=C(Nc1ccc(F)cc1)c1ccccc1 | 65* | 29 | . | 0 | -5 | 0
SMILES | HSF1 activator | HSF1 inh | S1P3 antagonist | Hsp70 act | S1P4 antagonist | S1P4 ag
N=c1c(C(=O)NCc2ccc(F)cc2)cc2c(=O)n3ccccc3nc2n1CCCN1CCOCC1 | . | . | -66 | 1 | -29 | 14*
Cc1ccc(C)c(OCC(=O)Nc2ccncc2)c1 | 18 | 8 | . | . | . | .
COc1ccccc1C1=NN(C(=S)Nc2ccccc2)C(c2ccco2)C1 (stereo not given) | 52* | 42 | . | 0 | 11 | 0
C=CCN1C(=O)NC(c2ccccc2)(C(F)(F)F)S/C1=C(\C#N)c1nnc(N2CCOCC2)n1-c1ccccc1 (stereo not given) | 83* | 37 | 4 | 0 | 3 | 1
Cc1cc(C(=O)COC(=O)c2ccc[nH]c2=O)c(C)n1-c1ccccc1F | -64 | -51* | 0 | . | -23 | 2
CC(C)(C)C1CCC(=NNc2ccc(S(N)(=O)=O)cc2[N+](=O)[O-])CC1 (stereo not given) | 5 | 5 | -7 | 0 | -5 | -2
COc1cc(/C=C/C(=O)NC2CCCCC2)cc(OC)c1OC | -2 | -4 | . | . | . | .
COc1cc(C2C(C#N)=C(N)OC3=C2C(=O)CC(C)(C)C3)cc2c1OCO2 (stereo not given) | 0 | 1 | . | . | . | .
CCN1C(=S)SC(=O)C1=C1C=C(C)N(Cc2ccco2)C(C)=C1 | -59 | -54* | . | 0 | -15 | 1
Cc1ccc([N+](=O)[O-])c(OCCN2CCCCCC2)c1 | 20 | -3 | -8 | 0 | -11 | 3
O=C(Nc1nccs1)c1ccc(-c2ccc(F)cc2)o1 | 73* | 26 | 7 | 0 | 18 | -2
Cc1cccc2c(C(=O)N3CCN(c4ccccc4)CC3)cc(-c3ccncc3)nc12 | -75 | -70* | . | . | . | .
COc1ccc2c(c1)-c1nc(/N=C/c3ccc(O)cc3)sc1CC2 | . | . | -4 | 0 | 0 | 1
CCCCNC(=S)N/N=C/c1cccc(OCC)c1O | 81* | 52 | -10 | . | 13 | -1
COc1ccc(Oc2nnnn2-c2ccccc2)cc1 | 3 | 18 | . | 0 | -2 | 2
COc1ccc2nc(-c3ccccc3)[nH]c2c1 | 19 | 4 | 5 | 0 | -12 | 4
S=C1NC[C@H](CC2CCCCC2)N1CCc1cccc2ccccc12 | 19 | 7 | . | . | . | .
CCOC(=O)c1cn[nH]c1NC(=S)Nc1ccc(OC)cc1 | -63 | -54* | 3 | . | -9 | 0
CN=c1scc(C)n1/N=C/c1ccc(O)cc1O | 33 | 10 | 4 | -1 | -13 | -1
COc1ccccc1N1CCN(C(=O)CCc2c[nH]c3ccccc23)CC1 | 12 | -11 | -6 | 0 | 0 | -1
COc1ccc(C(=O)n2c(C)c(CCO)c(=O)n2C)cc1 | 5 | -3 | 0 | 0 | 9 | 0
O=C(/C=C/c1ccco1)Nc1cccc(NC(=O)/C=C/c2ccco2)n1 | 81* | 46 | -5 | 0 | 1 | 0
c1ccc(-c2nc(-c3cccs3)[nH]c2-c2ccccc2)cc1 | 16 | 0 | . | 0 | -40 | 1
CCCCN(C)CCNC(=O)c1cc2c(-c3ccccc3F)nn(C)c2s1 | -72 | -63* | . | . | . | .
N#CCc1nn(-c2ccccc2)c2ncnc(N)c12 | -69 | -60* | -17 | . | 3 | -3
O=C(COc1ccc2c3c(c(=O)oc2c1)CCCC3)NCCCn1ccnc1 | -7 | -5 | . | . | . | .
CCOC(=O)Cc1ccc2sc(-c3ccccc3)nc2c1 | 92* | 53 | -20 | 0 | -23 | 0
